The record followed here is PubChem BioAssay (NCATS).

The structures appear in SMILES notation. Values joined by “and” are separate entries in the source; they are usually repeats but may differ in a detail not shown here. Identical values can stand only once. Records with an inconclusive call do not appear. Some structures have more than one record in an assay (separate samples or runs), and their calls can disagree. Active and inactive are the calls of the source. Unless noted, calls follow the shape of the dose curve; as a rule, active = well fitted curve in the direction sought with a large enough effect; inconclusive = small, poorly fitted or top-dose-only effect, or another doubt; inactive = no such curve, though single readings can be large; an effect the other way counts as inactive or inconclusive.

The target in assay [1] is Calcium and integrin-binding protein 1 (Homo sapiens) (UniProt Q99828). The assay is described as follows: Primary qHTS for Identification of Calcium Integrin Binding Protein 1 (CIB1) Competitor (AID 1508620).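 Also: GST tagged CIB1 binding a fluorescein labelled alphaIIb integrin peptide tracer; top concentration of the series differs between compounds.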 In outline:
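Fluorescence polarization competition: CIB1-GST (1 uM final) preincubated with compound 15 min at room temperature, then FITC-labeled alphaIIb peptide (100 nM final) added for another 15 min. Polarization read at Ex 480/Em 540.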
(qHTS replaces the single test concentration by a dilution series.)

The nature of assay [2]: Primary qHTS for small molecule stabilizers of the endoplasmic reticulum resident proteome: Secreted ER Calcium Modulated Protein (SERCaMP) assay (AID 1508630). In outline:
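GLuc-SERCaMP-expressing SH-SY5Y cells, pretreated 16 h with compound, are challenged with thapsigargin to empty ER calcium stores; after 4 h, coelenterazine is added directly to the medium and luminescence is imaged.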

Assay [3] in a line: Primary qHTS for inhibitors of nuclear receptor binding SET domain protein 2 (NSD2) in an isogenic RCH-ACV NSD2 p.E1099K mutant (9B) (AID 1645876). Also: nearly all actives have a fitted effect of over 70% in size. Also: potency is read from the fitted curve at half-maximal effect.
Assay [4] can be described thus: Primary qHTS for inhibitors of nuclear receptor binding SET domain protein 2 (NSD2) in an RCH-ACV wild type WT cells (2C) (AID 1645877). Also: nearly all actives have a fitted effect of over 70% in size. Also: potency is read from the fitted curve at half-maximal effect.
In assay [5] the target is Cytochrome P450 2D6 (Homo sapiens) (UniProt P10635). Briefly: Cytochrome P450 family 2 subfamily D member 6 (CYP2D6) small molecule antagonists: luciferase biochemical (cell-free) qHTS assay (AID 1645840; active = well fitted curve in the direction sought with a large enough effect in the repeat runs; an effect the other way counts as inactive or inconclusive; also: nearly all actives have a fitted effect of over 55% in size; also: potency is read from the fitted curve at half-maximal effect). In outline: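 P450-Glo luminescent screen: recombinant CYP2D6 enzyme–proluciferin substrate mix preincubated with compound 10 min at room temperature, then NADPH regeneration added for 1 h at room temperature. Detection reagent added for 20 min; luciferin light read as relative luminescence units.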
Chain of Cytochrome P450 2D6 (Homo sapiens) (P10635 whole entry, looked up): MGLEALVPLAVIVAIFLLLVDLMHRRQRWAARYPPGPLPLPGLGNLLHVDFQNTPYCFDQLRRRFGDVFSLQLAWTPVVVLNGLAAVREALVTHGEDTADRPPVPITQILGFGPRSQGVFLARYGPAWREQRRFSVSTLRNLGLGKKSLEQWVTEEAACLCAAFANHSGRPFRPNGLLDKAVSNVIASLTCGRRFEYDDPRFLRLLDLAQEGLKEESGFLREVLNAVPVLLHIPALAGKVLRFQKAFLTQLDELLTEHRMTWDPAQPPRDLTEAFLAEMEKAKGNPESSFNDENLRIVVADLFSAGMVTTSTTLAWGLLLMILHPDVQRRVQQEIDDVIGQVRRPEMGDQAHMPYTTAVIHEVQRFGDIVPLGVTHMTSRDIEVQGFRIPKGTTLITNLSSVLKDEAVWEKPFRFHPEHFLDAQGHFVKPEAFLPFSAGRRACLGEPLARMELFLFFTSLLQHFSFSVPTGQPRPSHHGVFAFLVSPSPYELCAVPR

For a further assay, the target named is Papain (Carica papaya) (UniProt P00784). Briefly: Primary qHTS assay for inhibitors of the protease papain (AID 1645873).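 Also: papain turnover of Z-FR-AMC read as the AMC fluorescence gain over 10 min; series mostly up to about 50 µM.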
Chain of Papain (Carica papaya) (P00784 whole entry, looked up): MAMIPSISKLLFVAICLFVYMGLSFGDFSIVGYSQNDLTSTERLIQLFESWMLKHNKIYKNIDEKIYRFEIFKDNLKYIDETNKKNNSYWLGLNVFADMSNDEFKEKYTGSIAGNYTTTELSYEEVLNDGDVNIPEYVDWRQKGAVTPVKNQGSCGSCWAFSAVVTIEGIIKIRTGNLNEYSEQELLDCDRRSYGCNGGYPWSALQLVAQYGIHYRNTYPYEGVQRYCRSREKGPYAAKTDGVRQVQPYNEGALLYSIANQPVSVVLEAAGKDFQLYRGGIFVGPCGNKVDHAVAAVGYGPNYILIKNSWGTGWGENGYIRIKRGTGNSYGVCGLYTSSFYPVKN
In assay [6] the target is Rap guanine nucleotide exchange factor 3 (Homo sapiens) (UniProt O95398). The assay is described as follows: Confirmatory qHTS for antagonist of cAMP-regulated guanine nucleotide exchange factor 3 (EPAC1) (AID 1645880). Also: nearly all actives have a fitted effect of over 55% in size. In outline:
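Nucleotide exchange uses 100 nM EPAC1, 250 nM RAP1B-BODIPY-GDP and 50 uM GDP, with compounds in a concentration-titration series. After 5 min at room temperature, fluorescence (480 nm ex/540 nm em) is read every 5 min for 30 min. Data are normalized to control ATA and DMSO.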

The target is the same in assay [7]. The assay is described as follows: Confirmatory qHTS for agonist of cAMP-regulated guanine nucleotide exchange factor 3 (EPAC1) (AID 1645881).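 Also: EPAC1 catalysed release of BODIPY-GDP from Rap1B seen as fluorescence loss; nearly all actives have a fitted effect of over 75% in size.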
Assay [8] has as its target Rap guanine nucleotide exchange factor 4 (Homo sapiens) (UniProt Q8WZA2). Briefly: Confirmatory qHTS for agonist of cAMP-regulated guanine nucleotide exchange factor 4 (EPAC2) (AID 1645884).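 Also: nucleotide exchange releases bodipy-GDP from Rap1 and this lowers its fluorescence; nearly all actives have a fitted effect of over 65% in size.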
The target is the same in assay [9]. The assay is described as follows: Confirmatory qHTS for antagonist of cAMP-regulated guanine nucleotide exchange factor 4 (EPAC2) (AID 1645885). Also: nearly all actives have a fitted effect of over 25% in size. Also: potency is read from the fitted curve at half-maximal effect.
Assay [10] concerns the target Rap guanine nucleotide exchange factor 3 (Homo sapiens) (UniProt O95398). Briefly: Counterscreen qHTS for antagonist of cAMP-regulated guanine nucleotide exchange factor 3 (EPAC1) (AID 1645888).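 Also: fluorescence loss as bound BODIPY-GDP is released from Rap1B.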 In outline: (§1)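 Measured: fluorescence of BODIPY-GDP bound to Rap1B, which falls as exchange proceeds. Conditions include 50 uM competing GDP, 5 and 30 min reads, and a later cAMP challenge for antagonist detection.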
For orientation: The purpose of a counterscreen is to sort out artefacts and off-target activity.

Assay [11] has as its target Cytochrome P450 2C9 (Homo sapiens) (UniProt P11712). The assay is described as follows: Cytochrome P450 family 2 subfamily C member 9 (CYP2C9) small molecule antagonists: luciferase biochemical (cell-free) qHTS assay (AID 1645842; active = well fitted curve in the direction sought with a large enough effect in the repeat runs; an effect the other way counts as inactive or inconclusive; also: nearly all actives have a fitted effect of over 55% in size; also: potency is read from the fitted curve at half-maximal effect). In outline: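 Luminescence, after 20 min with luciferin detection reagent, reflected CYP2C9 turnover during a 1 h NADPH-driven reaction at 37C. Enzyme-substrate mix contained 0.4% bovine serum albumin and was preincubated with compound 10 min at room temperature.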

In assay [12] the target is Rap guanine nucleotide exchange factor 3 (Homo sapiens) (UniProt O95398). Briefly: Counterscreen qHTS for agonist of cAMP-regulated guanine nucleotide exchange factor 3 (EPAC1) (AID 1645889). Also: nearly all actives have a fitted effect of over 40% in size. In outline: as §1
Chain of Rap guanine nucleotide exchange factor 3 (Homo sapiens) (O95398 whole entry, looked up): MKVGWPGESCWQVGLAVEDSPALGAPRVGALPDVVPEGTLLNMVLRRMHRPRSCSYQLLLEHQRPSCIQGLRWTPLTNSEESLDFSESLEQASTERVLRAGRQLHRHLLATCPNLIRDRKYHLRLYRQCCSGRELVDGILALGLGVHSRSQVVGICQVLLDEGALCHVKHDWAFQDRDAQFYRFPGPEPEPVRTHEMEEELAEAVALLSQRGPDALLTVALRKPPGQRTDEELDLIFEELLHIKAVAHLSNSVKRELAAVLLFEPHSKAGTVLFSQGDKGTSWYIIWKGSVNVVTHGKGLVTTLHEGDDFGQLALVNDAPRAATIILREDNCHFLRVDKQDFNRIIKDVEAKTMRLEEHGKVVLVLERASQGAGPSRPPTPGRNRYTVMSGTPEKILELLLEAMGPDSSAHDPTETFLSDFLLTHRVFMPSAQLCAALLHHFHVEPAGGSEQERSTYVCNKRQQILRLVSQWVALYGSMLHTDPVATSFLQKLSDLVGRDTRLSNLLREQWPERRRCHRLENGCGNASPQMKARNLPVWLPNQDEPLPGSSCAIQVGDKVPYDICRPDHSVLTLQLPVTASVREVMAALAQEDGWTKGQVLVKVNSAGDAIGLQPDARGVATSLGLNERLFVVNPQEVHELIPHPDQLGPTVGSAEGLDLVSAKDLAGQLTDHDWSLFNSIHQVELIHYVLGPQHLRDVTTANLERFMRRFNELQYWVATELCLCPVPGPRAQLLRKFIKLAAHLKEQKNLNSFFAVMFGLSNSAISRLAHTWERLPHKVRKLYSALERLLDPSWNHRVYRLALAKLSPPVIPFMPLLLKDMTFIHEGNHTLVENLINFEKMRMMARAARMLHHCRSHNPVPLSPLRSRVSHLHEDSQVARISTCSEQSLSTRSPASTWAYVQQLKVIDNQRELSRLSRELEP
Assay [13] in a line: A High-Content qHTS Against Drug Library for the Identification of Small Molecules that Inhibit DYT1 Early Onset Primary Dystonia-Associated Cell Pathology (AID 1645839; calls by dose curve; also: series mostly up to about 46 µM). In outline: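 Readout: %pathology, the punctate EGFP-TorsinA distribution from imaging, as the primary channel and cell count as the toxicity counterscreen. HEK293 Flp-In cells expressing delE TorsinA were induced with tetracycline and treated with compound for 48 h.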

Chain of Calcium and integrin-binding protein 1 (Homo sapiens) (Q99828 whole entry, looked up): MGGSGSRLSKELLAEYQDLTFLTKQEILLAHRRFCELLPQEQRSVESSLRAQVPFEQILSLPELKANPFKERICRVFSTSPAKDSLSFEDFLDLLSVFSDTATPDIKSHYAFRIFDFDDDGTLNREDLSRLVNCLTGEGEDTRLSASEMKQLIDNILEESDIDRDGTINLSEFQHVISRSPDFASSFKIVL
Chain of Cytochrome P450 2C9 (Homo sapiens) (P11712 whole entry, looked up): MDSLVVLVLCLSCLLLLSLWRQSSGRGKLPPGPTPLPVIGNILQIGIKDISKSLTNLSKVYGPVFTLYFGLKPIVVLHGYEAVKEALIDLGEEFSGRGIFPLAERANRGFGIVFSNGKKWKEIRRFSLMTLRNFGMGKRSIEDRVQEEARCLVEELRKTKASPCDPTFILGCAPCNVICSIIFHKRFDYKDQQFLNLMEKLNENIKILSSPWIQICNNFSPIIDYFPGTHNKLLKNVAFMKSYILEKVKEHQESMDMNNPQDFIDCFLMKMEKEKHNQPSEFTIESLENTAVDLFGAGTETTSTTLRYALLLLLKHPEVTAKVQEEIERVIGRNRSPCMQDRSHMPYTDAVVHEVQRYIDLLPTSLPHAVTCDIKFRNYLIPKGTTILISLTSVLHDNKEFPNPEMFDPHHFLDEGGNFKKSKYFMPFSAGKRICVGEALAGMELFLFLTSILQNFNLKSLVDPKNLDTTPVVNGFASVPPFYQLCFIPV
Chain of Rap guanine nucleotide exchange factor 4 (Homo sapiens) (Q8WZA2 whole entry, looked up): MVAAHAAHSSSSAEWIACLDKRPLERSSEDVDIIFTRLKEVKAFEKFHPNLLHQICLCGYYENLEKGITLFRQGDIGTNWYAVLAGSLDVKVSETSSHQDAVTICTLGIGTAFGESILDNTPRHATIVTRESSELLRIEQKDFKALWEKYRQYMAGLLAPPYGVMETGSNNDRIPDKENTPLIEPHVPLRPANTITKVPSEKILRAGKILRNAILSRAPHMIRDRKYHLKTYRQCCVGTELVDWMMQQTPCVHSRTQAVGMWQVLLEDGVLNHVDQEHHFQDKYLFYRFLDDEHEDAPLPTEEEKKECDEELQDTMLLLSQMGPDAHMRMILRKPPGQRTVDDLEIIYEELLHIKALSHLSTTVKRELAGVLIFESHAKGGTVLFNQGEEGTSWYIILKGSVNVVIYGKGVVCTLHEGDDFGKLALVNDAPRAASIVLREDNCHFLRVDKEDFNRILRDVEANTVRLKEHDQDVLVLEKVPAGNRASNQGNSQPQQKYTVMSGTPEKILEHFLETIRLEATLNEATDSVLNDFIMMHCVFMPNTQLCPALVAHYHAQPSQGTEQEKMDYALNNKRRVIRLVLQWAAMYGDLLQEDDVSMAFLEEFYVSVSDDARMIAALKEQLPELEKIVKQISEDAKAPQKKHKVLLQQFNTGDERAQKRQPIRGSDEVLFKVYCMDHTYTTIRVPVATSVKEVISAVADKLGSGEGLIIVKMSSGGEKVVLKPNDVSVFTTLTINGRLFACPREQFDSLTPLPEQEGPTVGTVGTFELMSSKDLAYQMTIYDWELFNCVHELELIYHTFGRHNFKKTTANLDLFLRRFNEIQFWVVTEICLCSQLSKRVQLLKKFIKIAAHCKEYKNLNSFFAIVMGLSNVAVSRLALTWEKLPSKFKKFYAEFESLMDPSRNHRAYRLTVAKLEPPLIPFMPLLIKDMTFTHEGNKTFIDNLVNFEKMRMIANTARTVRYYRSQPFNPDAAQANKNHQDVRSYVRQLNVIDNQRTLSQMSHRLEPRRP

Take `CCOC(=O)C1=C[C@@H](OC(CC)CC)[C@H](NC(C)=O)[C@@H](N)C1`: the Potency entry in assay [1], in assay [2], in assay [3] and in assay [4] was “inactive” throughout.
On to `Nc1nc(Cl)nc2c1ncn2[C@H]1C[C@H](O)[C@@H](CO)O1`, for which the Potency result in assay [1], in assay [2] and in assay [5] was “inactive” each time. Besides, the Potency in assay [3] was 46.8 nM (active); in [4] it was 0.0417 µM (active).
Regarding `O=C1c2c(O)cc(O)cc2OC(c2ccc(O)c(O)c2)C1O` (centres undefined), the Potency result (in assay [1]; with Papain (Carica papaya)) was “inactive” each time.
Regarding `Nc1ccn([C@@H]2O[C@H](CO)[C@@H](O)C2O)c(=O)n1` (some centres undefined), the Potency entry in [1], in assay [2] and in assay [5] was “inactive” in each case. Also, the results for the Potency in [3] and in [4] were 16.6 nM (active) and 0.0166 µM (active), respectively.
Turning to `Clc1ccc(C(Cn2ccnc2)OCc2c(Cl)cccc2Cl)c(Cl)c1` (centres undefined), the Potency entry in [1], in [2] and in assay [6] was “inactive” throughout. The Potency was 21.1 µM (active) and 18.6 µM (active) in assay [3]; 21.1 µM (active) and 18.6 µM (active) in assay [4]; 20.5 µM (active) and inactive in assay [9]. The call in assay [7], in [8] and in [10] was inactive.
Consider `CN(C)[C@@H](CCOc1cccc2ccccc12)c1ccccc1`, for which the Potency entry in assay [1] and in assay [2] was “inactive” each time. The Potency in [5] is 347 nM (active) and 849 nM (active); in [11], 15.5 µM (active) and 21.3 µM (active); in assay [4] it was 23.7 µM (active).
Turning to `CCN(CC)CCOc1ccc(Cc2ccccc2)cc1`, the Potency result in assay [1], in assay [2] and in [11] was “inactive” each time. The Potency in [5] was 6.17 µM (active); in assay [4] it was 29.9 µM (active).
On to `Cc1cc2c(s1)Nc1ccccc1N=C2N1CCN(C)CC1`, for which the Potency result in assay [1], in assay [2], in [5] and in assay [11] was “inactive” throughout. In [4], the Potency is 23.5 µM (active).
`Cc1ccc(NC(=O)c2ccc(CN3CCN(C)CC3)cc2)cc1Nc1nccc(-c2cccnc2)n1`: the Potency result in assay [2] and in assay [5] was “inactive” in each case. The Potency entry in assay [11] was “inactive and 23.9 µM (active)”; in [3], 15 µM (active) and 20.6 µM (active) and 18.6 µM (active); in assay [4], 13.3 µM (active) and 18.4 µM (active) and 16.6 µM (active).
Turning to `CCOc1cc(CC(=O)N[C@@H](CC(C)C)c2ccccc2N2CCCCC2)ccc1C(=O)O`, the Potency entry in assay [1], in assay [2], in assay [5], in assay [11], in [3] and in assay [4] was “inactive” throughout. The Potency entry in assay [6] and in assay [9] was “inactive” each time. The call in assay [7], in [8], in [10] and in assay [12] was inactive.
Turning to `CCC(C)(Oc1ccc(C2(c3ccc(OC(C)(CC)C(=O)O)cc3)CCCCC2)cc1)C(=O)O` (centres undefined), the Potency result in assay [1], in [13], in assay [5], in assay [11], in [3] and in assay [4] was “inactive” throughout.
Take `C[C@]12CCC(=O)C=C1CC[C@@H]1[C@H]2[C@@H](O)C[C@@]2(C)[C@H]1CC[C@]2(O)C(=O)CO`: the Potency result in assay [2] is “inactive”.
Take `COC(=O)C1=C(C)NC(C)=C(C(=O)OC(C)C)C1c1cccc2nonc12` (centres undefined): the Potency entry in assay [1], in assay [2] and in assay [6] was “inactive” each time. Moreover, the molecule was called inactive in assay [7] and in assay [8]. In addition, in assay [9], the Potency is 44.1 µM (active).
With `COc1c(O)cc2c(c1O)[C@@H]1O[C@H](CO)[C@@H](O)[C@H](O)[C@H]1OC2=O`, the Potency entry in assay [1], in assay [5], in [11], in [3] and in assay [4] was “inactive” in each case.
Take `Clc1ccc(C(Cn2ccnc2)OCc2ccsc2Cl)c(Cl)c1` (centres undefined): the Potency result in [1] was “inactive”. Moreover, the Potency in assay [5] is 0.692 µM (active); in [11], 69.2 nM (active); in assay [3], 18600 nM (active); in [4] it was 18.6 µM (active).
With `O=C1NC(=O)C(c2ccccc2[N+](=O)[O-])=C1Nc1ccc(O)c(Cl)c1`, the Potency result in assay [1] and in assay [2] was “inactive” in each case. The Potency in assay [3] was 13200 nM (active); in [4] it was 18.6 µM (active).
Consider `C=C(c1ccc(C(=O)O)cc1)c1cc2c(cc1C)C(C)(C)CCC2(C)C`, for which the Potency entry in assay [1], in [2], in assay [5], in [3] and in assay [4] was “inactive” each time.
